Bioassay records from PubChem.
Only some compounds are listed: those with a hit (about 11% of all), similar ones and a draw of the others.
HCV inh – qHTS Assay for Inhibitors of Hepatitis C Virus (HCV). Huh7.5.1 HCVcc-Cre infection, luciferase reporter, 44 h. Potency, µM (highest dose often 41.8 µM), for the others: top-dose activity change, negative = inhibition, actives largely listed as inhibitors. 340,000 tested, 3.4% active; also: % is scaled to controls: 0 for no effect and ±100 for the full control effect
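Luciferase read-out (15 sec integration) after a 15 min room-temperature substrate step quantifies HCVcc-Cre infection. Cells, 1,000 per well, had compound added 4 h post-plating, then virus at ~0.5 moi, and were cultured 44 h.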
NS1 inh – qHTS Assay for Inhibitors of Influenza NS1 Protein Function. AID 2326, 2010. Potency, µM (top dose mostly 46.1 µM), for the others: at the highest dose activity, positive = more growth. 270,000 tested, 0.4% active; calls by dose curve; also: actives are rising curves; nearly all actives have a fitted effect of over 50% in size
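Recovery from NS1-induced slow growth read by OD600 in budding yeast switched to galactose assay medium (pH 6.0, -URA) at 1:100 dilution. Compound 23 nl per well; the matching strain lacking NS1 serves as control.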
Pf growth 48h – Primary qHTS for delayed death inhibitors of the malarial parasite plastid, 48 hour incubation. P. falciparum luciferase growth in erythrocytes, 48 h. Potency, µM (top dose mostly 28.7 µM), for inactives: top-dose activity change, negative = inhibition, actives largely listed as inhibitors. 310,000 tested, 5.9% active. AID 504832, 2011; also: % is scaled to controls: 0 for no effect and ±100 for the full control effect
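Luminescence readout; reporter = integrated firefly luciferase in P. falciparum. RBC culture at 2% hematocrit, 0.1% parasitemia final, 37 C/5% CO2; decreased signal taken as growth inhibition.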
VACV mCherry inh – qHTS for Stage-Specific Inhibitors of Vaccinia Orthopoxvirus: mCherry Reporter Primary qHTS | Vaccinia virus mCherry reporter infection, fluorescence | Potency, µM (doses to about 36.5 µM), without a hit: top-dose activity change, negative = inhibition, usual class: inhibitors | 310,000 tested, 0.63% active | AID 720579, 2013; calls by dose curve; tested in A549 cells; also: % is scaled to controls: 0 for no effect and ±100 for the full control effect; nearly all actives have a fitted effect of over 35% in size
Vaccinia Venus – qHTS for Stage-Specific Inhibitors of Vaccinia Orthopoxvirus: Venus Reporter Primary qHTS. 330,000 tested, 0.46% active. Vaccinia virus Venus reporter expression, fluorescence. AID 720580, 2013. Potency, µM (series often up to 36.5 µM), for inactives: at the top dose activity change, negative = inhibition, usual class: inhibitors; calls by dose curve; tested in A549 cells; also: % is scaled to controls: 0 for no effect and ±100 for the full control effect; nearly all actives have a fitted effect of over 30% in size
Pf growth 96h – Primary qHTS for delayed death inhibitors of the malarial parasite plastid, 96 hour incubation | P. falciparum luciferase reporter growth, 96 h | Potency, µM (top dose mostly 28.7 µM), for the others: at the top dose activity change, negative = inhibition, hits mostly inhibitors | 320,000 tested, 6.9% active | AID 504834, 2011; also: % is scaled to controls: 0 for no effect and ±100 for the full control effect
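P. falciparum expressing integrated firefly luciferase grown in erythrocytes (2% hematocrit, 0.05% parasitemia final) with compounds for 96 hours at 37 C, 5% CO2. Growth inhibition read as loss of luminescence after adding luciferase detection reagent.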
Active calls of the source: *; [ ] = dose if it differs, or a comment. Unless noted, calls follow the shape of the dose curve; as a rule, active = well fitted inhibition curve with a large enough effect; inconclusive = small, poorly fitted or top-dose-only effect, or another doubt; inactive = no such curve, though single readings can be large or run the other way. Potency is read from the fitted curve at half-maximal effect.

Results for CC(C)(C)c1ccc(S(=O)(=O)NNC(=O)C2CCN(Cc3cccc(F)c3)CC2)cc1 ?
HCV inh: 5%; Pf growth 48h: -24%; VACV mCherry inh: -19%; Vaccinia Venus: -16%; Pf growth 96h: inconclusive

Results for O=C(CCCCCNc1nc(=S)[nH]c2ccccc12)NCCc1ccccc1 ?
HCV inh: inconclusive; NS1 inh: 8%; Pf growth 48h: -12%; VACV mCherry inh: inconclusive; Vaccinia Venus: inconclusive; Pf growth 96h: 0%

What do the screens show for `CCC(=O)NC(c1ccccc1OC)c1ccc2cccnc2c1O` (configuration not stated)?
HCV inh: 2.5µM*; NS1 inh: -10%; Pf growth 48h: 4.1µM*; VACV mCherry inh: inconclusive; Vaccinia Venus: inconclusive; Pf growth 96h: -4%

How did CC1(C)Cc2nc3oc4c(=O)n(CC(=O)Nc5ccccc5)cnc4c3cc2CO1 do in these assays?
HCV inh: 19%; NS1 inh: 1%; Pf growth 48h: 0%; VACV mCherry inh: -2%; Vaccinia Venus: -19%; Pf growth 96h: -4%

Results for CCC(=O)N1CC2(CC(c3cccc([N+](=O)[O-])c3)=NO2)C[C@H]1C(=O)NCC(N)=O (some centres not stated) ?
HCV inh: 19%; NS1 inh: 9%; Pf growth 48h: 4%; VACV mCherry inh: -9%; Vaccinia Venus: -11%; Pf growth 96h: 23%

Results for CCCCN(CC(O)COc1cccc(C)c1)CC(O)COc1cccc(C)c1 (configuration not stated) ?
HCV inh: -20%; NS1 inh: -4%; Pf growth 48h: inconclusive; VACV mCherry inh: inconclusive; Vaccinia Venus: inconclusive; Pf growth 96h: 1.9µM*

How did CC(C)N=C(NS(=O)(=O)c1ccccc1)C(Cl)(Cl)Cl do in these assays?
HCV inh: inconclusive; NS1 inh: -32%; Pf growth 48h: inconclusive; VACV mCherry inh: 14µM*; Vaccinia Venus: 11µM*; Pf growth 96h: inconclusive

How did O=C(Nc1ccccc1N1CCCC1)c1cc(Cl)ccc1Cl do in these assays?
HCV inh: inconclusive; NS1 inh: -4%; Pf growth 48h: inconclusive; VACV mCherry inh: -6%; Vaccinia Venus: 0%; Pf growth 96h: 0%

Results for Cc1cc(NCCCCCCCNc2cc(C)nc3cc([N+](=O)[O-])ccc23)c2ccc([N+](=O)[O-])cc2n1 ?
HCV inh: 10µM*; VACV mCherry inh: inconclusive; Vaccinia Venus: 10µM*

Results for O=c1oc2ccc3ccccc3c2cc1-c1nc2ccccc2o1 ?
HCV inh: -23%; VACV mCherry inh: -13%; Vaccinia Venus: -8%

How did Cc1cccc(CNc2cc(-c3cccc(NS(C)(=O)=O)c3)ncn2)c1 do in these assays?
VACV mCherry inh: inactive; Vaccinia Venus: -9%

What do the screens show for `CCCc1nc(SCC(=O)N2c3ccccc3CC2C)c2c(C)c(C)sc2n1` (configuration not stated)?
HCV inh: inconclusive; NS1 inh: 8%; Pf growth 48h: inconclusive; VACV mCherry inh: -2%; Vaccinia Venus: -1%; Pf growth 96h: inconclusive

What do the screens show for `CC(=O)Nc1cc([As](=O)(O)O)ccc1O`?
HCV inh: 1%[8.37 µM]; NS1 inh: -2%; Pf growth 48h: inconclusive; VACV mCherry inh: -13%; Vaccinia Venus: -11%; Pf growth 96h: 11µM*

What do the screens show for `COc1ccc(C(CNC(=O)c2cccc(S(=O)(=O)Nc3ccc(F)cc3)c2)N2CCCCC2)cc1` (configuration not stated)?
HCV inh: 5µM*

How did CC(C)(C)OC(=O)NCCCC[C@H](NC(=O)c1[nH]cnc1C(=O)Nc1ccc(Cl)cc1)C(=O)OC(C)(C)C do in these assays?
HCV inh: inconclusive; NS1 inh: 17%; Pf growth 48h: 5.2µM*; VACV mCherry inh: -17%; Vaccinia Venus: inconclusive; Pf growth 96h: 5.9µM*

What do the screens show for `Nc1ccc2nc(-c3cccc(-c4nc5ccc(N)cc5[nH]4)n3)[nH]c2c1`?
HCV inh: -5%; NS1 inh: 2%; Pf growth 48h: 2.1µM*; Pf growth 96h: 0.52µM*

What do the screens show for `CCCC(=O)Nc1nc2ccc(NC(=O)c3ccc(Br)o3)cc2s1`?
HCV inh: 7.9µM*; NS1 inh: inconclusive; Pf growth 48h: inconclusive; Vaccinia Venus: inconclusive; Pf growth 96h: 26%

Results for Cc1ccc2nc3c(cc(C(=O)NC4CCCCC4)c(=N)n3C3CCCCC3)c(=O)n2c1 ?
HCV inh: inconclusive; NS1 inh: -7%; Pf growth 48h: inconclusive; VACV mCherry inh: -15%; Vaccinia Venus: -5%; Pf growth 96h: 41%

What do the screens show for `Cc1ccnc(SCC(=O)Nc2sc3c(c2C#N)CCCC3)n1`?
HCV inh: 7.9µM*; NS1 inh: -34%; Pf growth 48h: inconclusive; Vaccinia Venus: inconclusive; Pf growth 96h: -7%

How did O=C(Nc1ccc(Oc2ccc(Cl)cc2)c(Cl)c1)c1cc(I)cc(I)c1O do in these assays?
HCV inh: 32µM*; NS1 inh: -3%; Pf growth 48h: inconclusive; VACV mCherry inh: -18%; Vaccinia Venus: inconclusive; Pf growth 96h: inconclusive

Results for CN(C)S(=O)(=O)N1CCN(c2cc(Cl)ccc2Cl)CC1 ?
HCV inh: -24%; NS1 inh: -50%; Pf growth 48h: 34%; VACV mCherry inh: -24%; Vaccinia Venus: inconclusive; Pf growth 96h: 24%

Results for COc1cc(NC(=O)CSc2nc3nc(C)c(Cc4ccccc4)c(C)n3n2)cc(OC)c1 ?
VACV mCherry inh: -10%; Vaccinia Venus: 0%

Results for COc1cccc(CNC(=O)C2CCN(Cc3cc4ccccc4n3Cc3ccccc3)CC2)c1OC ?
VACV mCherry inh: -25%; Vaccinia Venus: -11%

What do the screens show for `Cc1cccc(Cn2c(CNS(=O)(=O)c3ccc(Cl)s3)nc3cccnc32)c1`?
VACV mCherry inh: -16%; Vaccinia Venus: -17%

How did O=C(NC(Cc1ccccc1)C(=O)O)/C(=C\c1ccco1)NC(=O)c1ccccc1 (configuration not stated) do in these assays?
HCV inh: -2%; NS1 inh: 10%; Pf growth 48h: 40%; VACV mCherry inh: -6%; Vaccinia Venus: 1%; Pf growth 96h: 2.6µM*

How did COc1ccc(/C=N/Nc2ccccn2)c(OC)c1OC do in these assays?
HCV inh: -20%; Pf growth 48h: 48%; VACV mCherry inh: -12%; Vaccinia Venus: -4%; Pf growth 96h: 36%
